Experimental findings from PubChem BioAssay AID687020 (Broad Institute, 2013) are described below.

Structures are written as SMILES. Out of some 1,400 compounds screened, about 100 (7.1%) were called active. How the calls were made is not given here. Not all results are given here. Entries with a potency or affinity are not part of this list.

The assay is described as follows: Vero cell toxicity, dose response, cytotoxicity control, plate reader, cherry-pick samples (AID 687020).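 Further: compounds incubated with cells for three days before luminescence read.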 Particulars: Vero cells toxicity; series mostly up to 19.5 µM.
Consider `CN1CCC(=O)N([C@H](COc2ccccc2)Cc2ccccc2)CC1`, for which the molecule was called inactive. On to `Cc1cccc(C(=O)OCC(=O)NCc2ccc(Cl)cc2)c1`, for which the result was inactive.

With `CSc1ccccc1OCc1cc(C(=O)N2CCc3[nH]cnc3C2c2ccccn2)no1` (configuration not stated), the outcome was inactive. As for `CN1C(c2ccccc2)CCOS1(=O)=O` (configuration not stated), the molecule was called inactive. As to `C=CCOc1ccc(CNCc2cccnc2)cc1OCC`, the molecule was classed as inactive. `Cc1nc2c(OCCC3CCCCC3)cccn2c1N(C)C(=O)CCC1CCCC1`: the molecule was called inactive. Turning to `Cc1ccc(-c2nc3ccccc3n2C(C(=O)NC(C)(C)C)C2CC2)cc1` (configuration not stated), the result was inactive. Take `Cc1csc(-c2nc3ccccc3n2C(C(=O)NC(C)(C)C)c2ccccc2)c1` (configuration not stated): the result was inactive.

On to `CCOc1ccc(OCC(=O)N(C)c2c(N)n(Cc3ccccc3)c(=O)[nH]c2=O)cc1`, for which the result was inactive. Consider `CC#CCN1C(=O)N[C@@H](c2ccccc2)C(C(=O)OC)=C1C`, for which the molecule was called inactive. On to `C[C@@H]1CN([C@H](C)CO)C(=O)c2cc(NC(=O)c3ccncc3)ccc2O[C@@H](C)CCCCO[C@H]1CN(C)C`, for which the molecule was called inactive. As to `COc1ccc2c(=O)cc(-c3ccncc3)oc2c1OC`, the molecule was called inactive. `CCOC(=O)C1=C(C)NC(=O)C(C#N)C1c1ccncc1` (configuration not stated): the molecule was classed as inactive. Consider `CCc1cc(=O)oc2cc(OCC(=O)NC3CC(C)(C)NC(C)(C)C3)ccc12`, for which the molecule was classed as inactive.

With `Cc1cc(OCC(=O)NC2CC(C)(C)NC(C)(C)C2)c(C)cc1Br`, the result was inactive. In the case of `CCOC(=O)C1(Cc2ccccc2C)CCCN(C(=O)c2cc(C3CC3)[nH]n2)C1` (configuration not stated), the outcome was inactive. The entry for `N#CC(Cc1ccccc1OC(F)F)c1nc2ccccc2[nH]1` (configuration not stated) is “inactive”. The entry for `CC(=O)NC[C@H]1[C@H](c2ccc(-c3ccccc3F)cc2)[C@@H](CO)N1C(=O)C1CC1` is “inactive”; for `O=C(COC(=O)c1ccc2c(c1)OCO2)NC1CCCCC1` it is “inactive”; for `COCCNC(=O)C1(C)CCCN(C(=O)c2ccc(C(F)(F)F)cc2)C1` (configuration not stated) it is “inactive”. The entry for `CO[C@@H]1CN(C)C(=O)c2cc(NC(=O)c3ccccc3)ccc2OC[C@H](C)N(C(=O)C2CC2)C[C@@H]1C` is “inactive”. With `COc1cc(C(=S)N2CCCCC2)ccc1OCC(=O)Nc1ccc(F)cc1`, the molecule was classed as inactive.

Turning to `O=C(O)C1CCCCC1C(=O)N1CCN(S(=O)(=O)c2ccc(F)cc2)CC1` (configuration not stated), the molecule was called inactive. For the molecule `O=C(NCCCC1CCCC1)C1CCC(=O)N(Cc2cccc(C(F)(F)F)c2)C1` (configuration not stated), the molecule was classed as inactive. Regarding `COc1ccc(NC(=O)Nc2ccc3c(c2)C(=O)N([C@@H](C)CO)C[C@H](C)[C@H](CN(C)Cc2ccc(C(=O)O)cc2)OCCCC[C@H](C)O3)cc1`, the molecule was classed as inactive.

With `O=C1NC[C@H](Cc2ccccc2)N(CC2CCN(CCCCc3ccccc3)CC2)C1=O`, the result was inactive.

As to `O=C1[C@@H](Oc2ccccc2)[C@@H](c2ccncc2)N1c1ccccc1`, the result was inactive. Consider `COc1cc(C(=S)N2CCCC2)ccc1OCc1ccc(C)cc1`, for which the call was inactive.

For `COc1cccc(OCc2cc(C(=O)N(C)CCC3CCCCO3)no2)c1` (configuration not stated), the call was inactive. With `O=S(=O)(NCCC1=CCCCC1)c1ccc(Br)cc1`, the call was inactive.

As to `F[B-](F)(F)c1cnc2ccccc2c1`, the result was inactive. As for `Cn1cccc1C(=O)OCC(=O)NC(=O)c1ccc(Cl)cc1`, the call was inactive.

With `C[C@H](CO)N1C[C@H](C)[C@@H](CN(C)C(=O)Nc2ccc(C(F)(F)F)cc2)OCCCC[C@H](C)Oc2ccc(NS(=O)(=O)c3cccs3)cc2C1=O`, the call was inactive.

For the molecule `Cc1noc(C)c1NC(=O)Nc1ccc2c(c1)C(=O)N([C@@H](C)CO)C[C@@H](C)[C@@H](CN(C)Cc1ccccc1)OCCCC[C@@H](C)O2`, the result was inactive. The entry for `CNC[C@@H]1OCCCC[C@H](C)Oc2ccc(NS(=O)(=O)c3c(C)noc3C)cc2C(=O)N([C@@H](C)CO)C[C@H]1C` is “inactive”; for `O=S(=O)(Nc1nc(SCc2ccc(Cl)cc2)n[nH]1)c1ccc(F)cc1` it is “inactive”; for `O=C(NCCc1ccccc1)c1ccccc1NC(=O)C1CCCCC1C(=O)O` (configuration not stated) it is “inactive”. For the molecule `Cc1ccc(C(=O)OCC(=O)Nc2ccccc2C(F)(F)F)cc1S(=O)(=O)N1CCCCC1`, the molecule was classed as inactive. The entry for `OC[C@@H]1[C@@H](c2ccccc2)C2(CN(Cc3nccs3)C2)N1Cc1cccnc1` is “inactive”; for `C[C@@H]1CN([C@@H](C)CO)C(=O)c2cc(C#Cc3cccc(F)c3)cnc2O[C@@H]1CN(C)C(=O)C1CCC1` it is “inactive”. With `CC(=O)NC(c1cccc(F)c1)c1nc(-c2ccc(N(C)C)cc2)cs1` (configuration not stated), the molecule was called inactive. The entry for `CC1CCC(CN2C(Nc3ccccc3)=NC[C@@H]2C)CC1` (some centres not stated) is “inactive”. Turning to `CC(C)CCCN1CCN=C1Nc1ccccc1`, the molecule was classed as inactive. The entry for `Cc1ccc(/C=N/NC(=O)c2ccc(-n3cnnn3)cc2)cc1` is “inactive”; for `CS(=O)(=O)N1[C@@H]2CNC[C@H]1C2c1ccc(-c2ccccc2)cc1` (some centres not stated) it is “inactive”.

As for `COc1ccc2c(c1)OC[C@H]1[C@H]2N2C(=O)c3cc(OC)ccc3NC(=O)[C@@]2(C)[C@H]1c1ccccc1`, the molecule was called inactive.

In the case of `CCOC(=O)C1CCN(C(=O)C2CC(=O)N(c3ccc4c(c3)OCCO4)C2)CC1` (configuration not stated), the call was inactive.

As to `c1ccc(COCCCn2cc(-c3ccccc3)nn2)cc1`, the molecule was called inactive.

Turning to `C[C@@H]1CN([C@H](C)CO)C(=O)c2cc(C#Cc3ccc(F)cc3)cnc2O[C@@H]1CN(C)C`, the molecule was classed as inactive. Regarding `CCCNC(=O)NC[C@@H]1[C@@H](c2ccc(C3=CCCC3)cc2)[C@@H](CO)N1C(=O)CC`, the molecule was called inactive. As for `COc1ccccc1S(=O)(=O)N(C)C[C@H]1Oc2cc(C#CCC(C)C)ccc2S(=O)(=O)N([C@@H](C)CO)C[C@@H]1C`, the molecule was called inactive. The entry for `N#C[C@H]1[C@H](c2ccc(C#CC3CCCCC3)cc2)[C@@H](CO)N1C(=O)Cc1ccccn1` is “inactive”; for `CCc1c(C2(O)CCCCC2)[nH]c2c(C(=O)OC)cc(Cl)cc12` it is “inactive”. With `Cc1ccc(S(=O)(=O)N2CCCCC2)cc1NC(=O)CCOc1ccccc1`, the outcome was inactive. For the molecule `COc1ccc(NC(=O)CN(C)CCOc2ccc(Cl)cc2)cc1OC`, the outcome was inactive. The entry for `CCN(CC)S(=O)(=O)c1ccc(N2CCOCC2)c(NC(=O)c2ccccc2)c1` is “inactive”. With `O=C(COc1ccc2c(-c3ccccc3)cc(=O)oc2c1)NC1CCS(=O)(=O)C1` (configuration not stated), the molecule was called inactive. As for `C[C@H](CO)N1C[C@H](C)[C@H](CN(C)C(=O)Nc2ccc(-c3ccccc3)cc2)OCc2ccccc2-c2c(n(C)c3ccccc23)C1=O`, the result was inactive. Turning to `CCOC(=O)C1=C(CS(=O)(=O)c2ccc(C)cc2)NC(=O)NC1c1cc(OC)c(O)c(OC)c1` (configuration not stated), the result was inactive. `COc1ccccc1Cn1c(=S)[nH]c2cc(C(=O)N3CC(C)CC(C)C3)ccc2c1=O` (configuration not stated): the molecule was classed as inactive. As to `COc1ccccc1CNC(=O)CCCN1C(=O)NC2(CCCC2)C1=O`, the outcome was inactive. For `CCc1ccc(NC(=O)COc2ccc3c(c2)OCO3)cc1`, the outcome was inactive. As to `CC1CCc2sc(C(=O)NN=C3CCCC3)cc2C1` (configuration not stated), the result was inactive. Take `COc1ccc(S(=O)(=O)N2CCC(C(=O)N[C@H](C(=O)NCc3ccccc3)C(C)C)CC2)cc1`: the molecule was called inactive.

As for `CC(C)c1ccc(NC(=O)[C@H](NC(=O)[C@@H]2Cc3ccccc3CN2)c2ccccc2)cc1`, the result was inactive. The entry for `COc1ccc(NC(=O)Nc2cccc3c2O[C@H](CN(C)C(=O)NC2CCCCC2)[C@H](C)CN([C@@H](C)CO)C3=O)cc1` is “inactive”. The entry for `CCCNC(=O)N1[C@H](CO)[C@H](c2ccccc2)[C@@H]1CNC(=O)c1ccc(F)cc1` is “inactive”; for `COc1ccc(S(=O)(=O)N2CCCCCC2)cc1NC(=O)Cc1cccc(C(F)(F)F)c1` it is “inactive”.

Consider `O=C(C1CC1)N1[C@@H](CO)[C@@H]2c3ccccc3NC[C@@H]21`, for which the molecule was classed as inactive. With `O=C(NCc1ccccc1F)[C@H]1N[C@H]2c3ccc(-c4ccccc4F)c(=O)n3C[C@H]2[C@@H]1CO`, the result was inactive. On to `C[C@H](NC(=O)[C@H]1N[C@H]2c3ccc(-c4cccnc4)c(=O)n3C[C@H]2[C@@H]1CO)c1ccccc1`, for which the outcome was inactive. For `NC(=O)c1ccccc1NC(=O)COC(=O)C1(c2ccccc2)CC1`, the call was inactive. As to `CSCCC(NC(=O)COc1ccccc1)C(=O)OCCOc1ccc(C)cc1` (configuration not stated), the molecule was classed as inactive.

`COc1cc(OC)cc(C(=O)Nc2ccc(N3CCN(C(=O)c4cccs4)CC3)cc2)c1`: the molecule was classed as inactive. The entry for `Cc1cccc(OCC(=O)Nc2ccc(N3CCN(C(=O)c4ccccc4)CC3)cc2)c1C` is “inactive”. Take `C/C(CC(=O)Nc1ccc(Cl)c(Cl)c1)=N\NC(=O)Cc1ccccc1`: the outcome was inactive. Consider `COc1ccc(S(=O)(=O)Nc2cccc3c2O[C@@H](CN(C)S(C)(=O)=O)[C@@H](C)CN([C@@H](C)CO)C3=O)cc1`, for which the outcome was inactive.

For the molecule `CCC(C)c1ccc(NC(=O)NCCN2CCCCC2)cc1` (configuration not stated), the result was inactive. Regarding `OC(CSc1nnnn1-c1ccccc1)Cn1c2ccccc2c2ccccc21` (configuration not stated), the call was inactive.

Turning to `C[C@@H]1CCCCO[C@H](CN(C)S(=O)(=O)c2ccccc2)[C@@H](C)CN([C@@H](C)CO)C(=O)c2cc(NC(=O)c3ccncc3)ccc2O1`, the outcome was inactive. With `CCC(N=c1cc(-c2ccc(OC)c(OC)c2)oc2ccc(C)cc12)C(=O)O` (configuration not stated), the outcome was inactive. Turning to `CN(C)S(=O)(=O)N1CCC(Oc2ccc(C(=O)N3CCCCCCC3)cc2)CC1`, the call was inactive. Turning to `O=C(NCC1CC1)c1onc(CSc2ccc(F)c(F)c2)c1C(=O)NCC1CC1`, the call was inactive. Take `O=C(O)CCCCCCCCc1cn(CCc2c[nH]c3ccccc23)nn1`: the result was inactive. As to `COc1ccc(CC(=O)NC2CCCCCC2)c(OC)c1`, the molecule was called inactive. For `COc1ccc(S(=O)(=O)N2CCN(CC(=O)NC3CC3)CC2)cc1`, the result was inactive. In the case of `CC12CCC(=O)N1C(C(=O)Nc1nc(-c3ccccc3)cs1)CS2` (configuration not stated), the outcome was inactive. As for `C[C@@H]1CCCCO[C@H](CN(C)S(C)(=O)=O)[C@@H](C)CN([C@H](C)CO)C(=O)c2cc(NC(=O)CCC(F)(F)F)ccc2O1`, the result was inactive.

Regarding `O=C(Cn1cnc2c(NCc3ccccc3)ncnc21)NCC1CCCO1` (configuration not stated), the molecule was called inactive.

For `CCCN1Cc2cccc(C(=O)Nc3ccc4c(c3)OCCO4)c2C1=O`, the result was inactive. Regarding `Cn1cc([C@]2(O)C(=O)Nc3ccccc32)c2ccccc21`, the outcome was inactive. Take `CN1c2ccc(Br)cc2[C@@H]2[C@@H](CCN2S(=O)(=O)c2ccccc2)[C@H]1CO`: the outcome was inactive.
